This is an account of results in the supplement of paper PMC11172423.

For the first assay, the system named is Madurella mycetomatis MM55. Kind of assay: growth relative to untreated control; higher = less inhibition, active = 20 or less. The settings on record: 25 µM. Here is the method: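 Hyphal fragments of M. mycetomatis MM55 or F. senegalensis CBS197.79 in RPMI 1640/MOPS were exposed to each MMV COVID Box or Global Health Priority Box compound at 100 or 25 µM for 7 days at 37 °C. Viability was read with MTS (490 nm, M. mycetomatis) or resazurin (600 nm, F. senegalensis), background-corrected with a medium-only control and expressed as % growth relative to the untreated growth control. Inhibition of more than 80% was taken as growth inhibition.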
As to `O=C(NC(=O)c1ccccc1Cl)Nc1ccc(OC(F)(F)F)cc1`, the growth is 106% (inactive).
Still for that read-out and setting: the result for `N#CCNC(=O)c1cnccc1C(F)(F)F` reads 109% (inactive); that for `CNC(=O)Oc1cccc2c1OC(C)(C)O2`, 95.6% (inactive).
The same measure, in the same setting: the result for `CN(c1cc(NC(=O)c2ccc(F)cc2)ccn1)C1CCN(Cc2cccc(F)c2)CC1` reads 5.69% (active).
On the same count and under the same terms, the result for `CC1(Nc2ncc3nc(Nc4cc(Cl)cc(C(F)(F)F)c4)n(C4CCNC4)c3n2)CC1` (stereo not given) reads 6.99% (active).
In the case of `Clc1ccc(C(OCCN2CCCCC2)c2ccccc2)cc1` (stereo not given), the growth was 120% (inactive).
The same measure, in the same setting: the result for `CC(c1ccc(C(F)(F)F)nc1)S(C)(=O)=NC#N` (stereo not given) reads 71.6% (inactive); that for `C/C=C(\C)C(=O)O[C@H]1C[C@@H](OC(C)=O)[C@@]2(C(=O)OC)CO[C@H]3[C@@H](O)[C@@](C)([C@]45O[C@@]4(C)[C@H]4C[C@@H]5O[C@@H]5OC=C[C@@]54O)[C@H]4[C@]1(CO[C@]4(O)C(=O)OC)[C@@H]32`, 130% (inactive).
Same read-out and setting: the result for `Cc1nc(N(C)C)nc(OC(=O)N(C)C)c1C` reads 109% (inactive).
Still for that read-out and setting: the result for `CNC(=O)Oc1cccc2ccccc12` reads 95.8% (inactive).
On to `CCOc1ccc(C(C)(C)COCc2cccc(Oc3ccccc3)c2)cc1`, for which the growth was 97% (inactive).
With `CNC(=O)Oc1ccccc1OC(C)C`, the growth was 120% (inactive).
For the compound `O=C(NC(=O)c1c(F)cccc1F)Nc1ccc(Cl)c(Oc2ncc(C(F)(F)F)cc2Cl)c1`, the growth was 46.7% (inactive).
Still for that read-out and setting: the result for `CN/C(=N\[N+](=O)[O-])NCc1cnc(Cl)s1` reads 112% (inactive).
Still for that read-out and setting: the result for `COP(=S)(OC)Oc1ccc(Sc2ccc(OP(=S)(OC)OC)cc2)cc1` reads 118% (inactive); that for `COc1cc(/C=N/c2c(SC(F)(F)F)c(C#N)nn2-c2c(Cl)cc(C(F)(F)F)cc2Cl)ccc1O`, 21% (inactive).
Still for that read-out and setting: the result for `CCc1nn(C)c(C(=O)NCc2ccc(Oc3ccc(C)cc3)cc2)c1Cl` reads 66.4% (inactive); that for `CN/C(=N/CC1CCOC1)N[N+](=O)[O-]` (stereo not given), 90.9% (inactive).
In the case of `C[C@@H]1O[C@@H](O[C@@H]2C=C3CC[C@@H]4[C@H](CC[C@]5(C)[C@@H](c6ccc(=O)oc6)CC[C@]45O)[C@@]3(C)CC2)[C@H](O)[C@H](O)[C@H]1O`, the growth was 93.2% (inactive).
Still for that read-out and setting: under `CC1(C)C(C=C(Cl)Cl)C1C(=O)OC(C#N)c1ccc(F)c(Oc2ccccc2)c1` (stereo not given) stands 115% (inactive).

The same assay, now with this note: 100 µM.
For `O=C(NC(=O)c1ccccc1Cl)Nc1ccc(OC(F)(F)F)cc1`, the growth is 112% (inactive).
Regarding `N#CCNC(=O)c1cnccc1C(F)(F)F`, the growth was 142% (inactive).
The same measure, in the same setting: under `CNC(=O)Oc1cccc2c1OC(C)(C)O2` stands 129% (inactive).
Still for that read-out and setting: under `CN(c1cc(NC(=O)c2ccc(F)cc2)ccn1)C1CCN(Cc2cccc(F)c2)CC1` stands 9.07% (active); under `CC1(Nc2ncc3nc(Nc4cc(Cl)cc(C(F)(F)F)c4)n(C4CCNC4)c3n2)CC1` (stereo not given), 6.62% (active).
Same read-out and setting: under `Clc1ccc(C(OCCN2CCCCC2)c2ccccc2)cc1` (stereo not given) stands 4.6% (active); under `CC(c1ccc(C(F)(F)F)nc1)S(C)(=O)=NC#N` (stereo not given), 173% (inactive).
In the case of `C/C=C(\C)C(=O)O[C@H]1C[C@@H](OC(C)=O)[C@@]2(C(=O)OC)CO[C@H]3[C@@H](O)[C@@](C)([C@]45O[C@@]4(C)[C@H]4C[C@@H]5O[C@@H]5OC=C[C@@]54O)[C@H]4[C@]1(CO[C@]4(O)C(=O)OC)[C@@H]32`, the growth was 106% (inactive).
Still for that read-out and setting: the result for `Cc1nc(N(C)C)nc(OC(=O)N(C)C)c1C` reads 137% (inactive); that for `CNC(=O)Oc1cccc2ccccc12`, 85.3% (inactive); that for `CCOc1ccc(C(C)(C)COCc2cccc(Oc3ccccc3)c2)cc1`, 116% (inactive).
On to `CNC(=O)Oc1ccccc1OC(C)C`, for which the growth is 129% (inactive).
Still for that read-out and setting: the result for `O=C(NC(=O)c1c(F)cccc1F)Nc1ccc(Cl)c(Oc2ncc(C(F)(F)F)cc2Cl)c1` reads 149% (inactive); that for `CN/C(=N\[N+](=O)[O-])NCc1cnc(Cl)s1`, 127% (inactive); that for `COP(=S)(OC)Oc1ccc(Sc2ccc(OP(=S)(OC)OC)cc2)cc1`, 118% (inactive).
The same measure, in the same setting: the result for `COc1cc(/C=N/c2c(SC(F)(F)F)c(C#N)nn2-c2c(Cl)cc(C(F)(F)F)cc2Cl)ccc1O` reads 53.9% (inactive); that for `CCc1nn(C)c(C(=O)NCc2ccc(Oc3ccc(C)cc3)cc2)c1Cl`, 120% (inactive).
Still for that read-out and setting: under `CN/C(=N/CC1CCOC1)N[N+](=O)[O-]` (stereo not given) stands 125% (inactive); under `C[C@@H]1O[C@@H](O[C@@H]2C=C3CC[C@@H]4[C@H](CC[C@]5(C)[C@@H](c6ccc(=O)oc6)CC[C@]45O)[C@@]3(C)CC2)[C@H](O)[C@H](O)[C@H]1O`, 82.8% (inactive); under `CC1(C)C(C=C(Cl)Cl)C1C(=O)OC(C#N)c1ccc(F)c(Oc2ccccc2)c1` (stereo not given), 146% (inactive).
